What was measured:
Test in all cases: DAPPL (digital affinity profiling via proximity ligation, sequencing); 10 mM Tris-HCl pH 7.5, 50 mM NaCl, 1 mM DTT, 4% glycerol, room temperature, 30 min; GST-TFs on glutathione beads, 16-mer random dsDNA library, 0.1% formaldehyde crosslink after washing; high values mean tight binding
FEV = biological target: T1, FEV (Homo sapiens, UniProt Q99581 1-238); settings: protein: recombinant; tags: N-terminal GST; dsDNA, one strand shown
T1 sequence: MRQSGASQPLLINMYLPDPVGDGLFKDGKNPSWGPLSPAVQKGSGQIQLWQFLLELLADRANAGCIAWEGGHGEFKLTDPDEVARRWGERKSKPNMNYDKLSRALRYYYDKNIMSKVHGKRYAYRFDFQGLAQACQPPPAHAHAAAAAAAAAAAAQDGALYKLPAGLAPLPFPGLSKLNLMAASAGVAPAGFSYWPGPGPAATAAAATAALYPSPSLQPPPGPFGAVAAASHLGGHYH
Summary of the method: (§1)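 Pools of DNA-barcoded human transcription factors, expressed in yeast as GST fusions on glutathione beads and combined with a tag-only sample, were incubated with 200 nmole of a 16-mer random double-stranded DNA library. Incubation took 30 min at room temperature in Tris/NaCl/DTT/glycerol buffer and was followed by washing, 0.1% formaldehyde crosslinking, proximity ligation (BsaI/T4 ligase, 1 h, 37 °C), PCR amplification and sequencing on an Illumina NextSeq500. Binding signal is the ratio of a hexamer's read frequency for a factor to its frequency for the tag-only sample.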

ETV5 = ETV5 (Homo sapiens, UniProt P41161 1-510); settings: protein: recombinant; tags: N-terminal GST; dsDNA, one strand shown
Chain of ETV5 (P41161 whole entry): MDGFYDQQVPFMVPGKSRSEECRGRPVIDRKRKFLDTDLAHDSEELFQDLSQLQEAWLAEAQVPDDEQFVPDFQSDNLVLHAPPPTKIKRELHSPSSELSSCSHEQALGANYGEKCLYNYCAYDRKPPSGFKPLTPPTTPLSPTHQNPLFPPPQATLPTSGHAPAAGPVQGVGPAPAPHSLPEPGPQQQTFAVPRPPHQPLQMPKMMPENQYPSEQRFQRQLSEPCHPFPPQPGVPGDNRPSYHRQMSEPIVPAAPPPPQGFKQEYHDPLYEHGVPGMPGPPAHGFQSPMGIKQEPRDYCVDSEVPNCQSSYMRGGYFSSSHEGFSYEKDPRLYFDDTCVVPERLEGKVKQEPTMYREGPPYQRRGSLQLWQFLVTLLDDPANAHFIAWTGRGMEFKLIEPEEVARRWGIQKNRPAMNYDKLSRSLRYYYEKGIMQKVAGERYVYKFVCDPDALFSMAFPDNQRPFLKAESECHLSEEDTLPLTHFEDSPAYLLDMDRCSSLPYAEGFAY
Summary of the method: as §1

HSF1 = HSF1 (Homo sapiens, UniProt Q00613 1-529); settings: protein: recombinant; tags: N-terminal GST; chain copies: 3; dsDNA, one strand shown
Chain of HSF1 (Q00613 whole entry): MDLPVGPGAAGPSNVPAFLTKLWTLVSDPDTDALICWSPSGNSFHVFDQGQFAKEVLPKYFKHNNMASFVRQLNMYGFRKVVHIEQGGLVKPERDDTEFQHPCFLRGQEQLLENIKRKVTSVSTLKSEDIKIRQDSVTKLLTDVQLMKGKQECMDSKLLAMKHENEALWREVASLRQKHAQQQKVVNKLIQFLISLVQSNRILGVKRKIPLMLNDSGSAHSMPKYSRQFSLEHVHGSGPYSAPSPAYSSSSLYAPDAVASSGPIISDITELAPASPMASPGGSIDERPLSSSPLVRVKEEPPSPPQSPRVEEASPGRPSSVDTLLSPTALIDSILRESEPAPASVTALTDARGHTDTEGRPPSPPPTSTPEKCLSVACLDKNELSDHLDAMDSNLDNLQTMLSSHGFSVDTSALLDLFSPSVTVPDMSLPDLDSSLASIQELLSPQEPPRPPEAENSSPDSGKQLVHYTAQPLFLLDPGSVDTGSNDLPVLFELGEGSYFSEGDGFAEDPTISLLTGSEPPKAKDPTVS
Summary of the method: as §1

SPIC = biological target: T2, SPIC (Homo sapiens, UniProt Q8N5J4 1-248); settings: protein: recombinant; tags: N-terminal GST; dsDNA, one strand shown
T2 sequence: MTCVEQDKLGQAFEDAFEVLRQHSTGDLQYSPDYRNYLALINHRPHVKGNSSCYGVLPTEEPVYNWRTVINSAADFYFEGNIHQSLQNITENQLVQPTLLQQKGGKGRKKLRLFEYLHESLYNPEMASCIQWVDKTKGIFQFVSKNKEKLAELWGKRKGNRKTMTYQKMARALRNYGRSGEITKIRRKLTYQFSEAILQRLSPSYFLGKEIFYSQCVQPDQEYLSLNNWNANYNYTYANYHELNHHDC
Summary of the method: as §1

ELF4 = ELF4 (Homo sapiens, UniProt Q99607 1-663); settings: protein: recombinant; tags: N-terminal GST; dsDNA, one strand shown
Chain of ELF4 (Q99607 whole entry): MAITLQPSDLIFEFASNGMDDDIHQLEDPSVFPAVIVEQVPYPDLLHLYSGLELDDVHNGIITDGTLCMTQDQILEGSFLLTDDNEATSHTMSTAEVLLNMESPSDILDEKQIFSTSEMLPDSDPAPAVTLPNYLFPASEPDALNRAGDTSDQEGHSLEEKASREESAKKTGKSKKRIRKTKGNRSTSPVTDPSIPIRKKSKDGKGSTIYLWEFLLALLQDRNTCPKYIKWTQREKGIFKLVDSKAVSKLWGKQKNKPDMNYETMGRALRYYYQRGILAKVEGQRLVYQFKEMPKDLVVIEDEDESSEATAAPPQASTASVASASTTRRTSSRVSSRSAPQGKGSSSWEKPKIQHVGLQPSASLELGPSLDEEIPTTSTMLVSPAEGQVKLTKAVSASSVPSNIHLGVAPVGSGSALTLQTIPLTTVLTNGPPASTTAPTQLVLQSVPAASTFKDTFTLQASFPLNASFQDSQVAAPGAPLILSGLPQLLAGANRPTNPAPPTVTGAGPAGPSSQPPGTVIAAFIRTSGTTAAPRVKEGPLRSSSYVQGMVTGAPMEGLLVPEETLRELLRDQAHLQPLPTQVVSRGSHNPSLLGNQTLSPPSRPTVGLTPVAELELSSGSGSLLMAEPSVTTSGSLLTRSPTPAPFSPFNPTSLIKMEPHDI
Summary of the method: as §1

ELK4 = biological target: T3, ELK4 (Homo sapiens, UniProt P28324-2 1-405); settings: protein: recombinant; tags: N-terminal GST; dsDNA, one strand shown
T3 sequence: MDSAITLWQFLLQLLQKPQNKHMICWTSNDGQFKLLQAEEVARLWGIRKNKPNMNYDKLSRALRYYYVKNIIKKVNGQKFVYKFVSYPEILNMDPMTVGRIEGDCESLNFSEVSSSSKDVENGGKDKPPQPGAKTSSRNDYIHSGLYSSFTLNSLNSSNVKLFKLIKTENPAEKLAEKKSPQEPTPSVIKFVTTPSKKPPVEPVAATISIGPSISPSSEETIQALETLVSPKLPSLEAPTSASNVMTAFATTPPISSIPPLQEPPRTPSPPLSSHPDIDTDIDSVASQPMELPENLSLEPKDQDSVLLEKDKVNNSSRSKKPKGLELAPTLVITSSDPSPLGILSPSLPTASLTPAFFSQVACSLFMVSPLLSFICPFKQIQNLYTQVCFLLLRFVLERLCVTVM
Summary of the method: as §1

ETV2 = biological target: T4, ETV2 (Homo sapiens, UniProt O00321 1-342); settings: protein: recombinant; tags: N-terminal GST; dsDNA, one strand shown
T4 sequence: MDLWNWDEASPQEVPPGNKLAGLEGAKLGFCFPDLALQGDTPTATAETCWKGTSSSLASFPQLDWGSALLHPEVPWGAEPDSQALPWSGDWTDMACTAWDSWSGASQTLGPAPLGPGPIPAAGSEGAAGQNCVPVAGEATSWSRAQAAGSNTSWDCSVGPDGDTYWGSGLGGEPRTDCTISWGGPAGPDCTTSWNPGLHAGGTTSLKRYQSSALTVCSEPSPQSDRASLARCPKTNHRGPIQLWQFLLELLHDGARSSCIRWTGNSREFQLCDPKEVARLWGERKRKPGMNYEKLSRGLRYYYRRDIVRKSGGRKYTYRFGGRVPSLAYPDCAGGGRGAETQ
Summary of the method: as §1

ELF3 = biological target: T5, ELF3 (Homo sapiens, UniProt P78545 1-371); settings: protein: recombinant; tags: N-terminal GST; dsDNA, one strand shown
T5 sequence: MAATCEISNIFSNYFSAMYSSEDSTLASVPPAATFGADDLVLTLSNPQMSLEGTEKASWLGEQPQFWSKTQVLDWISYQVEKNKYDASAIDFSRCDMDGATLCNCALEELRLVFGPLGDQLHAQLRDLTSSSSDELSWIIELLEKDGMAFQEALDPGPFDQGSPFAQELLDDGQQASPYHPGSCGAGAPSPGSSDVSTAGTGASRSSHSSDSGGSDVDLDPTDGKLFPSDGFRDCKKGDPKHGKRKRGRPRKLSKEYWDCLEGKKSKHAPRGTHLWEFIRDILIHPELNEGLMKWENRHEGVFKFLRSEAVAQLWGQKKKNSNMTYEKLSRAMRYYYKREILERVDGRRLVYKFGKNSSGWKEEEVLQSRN
Summary of the method: as §1

CRX = CRX (Homo sapiens, UniProt O43186 1-299); settings: protein: recombinant; tags: N-terminal GST; dsDNA, one strand shown
Chain of CRX (O43186 whole entry): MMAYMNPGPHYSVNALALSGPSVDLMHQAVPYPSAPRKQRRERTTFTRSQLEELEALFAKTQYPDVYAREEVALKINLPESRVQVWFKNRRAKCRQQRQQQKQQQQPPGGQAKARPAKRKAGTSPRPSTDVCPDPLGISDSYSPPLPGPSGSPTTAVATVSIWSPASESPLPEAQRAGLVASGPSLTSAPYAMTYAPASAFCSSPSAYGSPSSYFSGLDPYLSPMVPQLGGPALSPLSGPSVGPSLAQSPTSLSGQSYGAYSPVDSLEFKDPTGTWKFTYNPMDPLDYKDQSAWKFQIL
Summary of the method: as §1

ETV1 = ETV1 (Homo sapiens, UniProt P50549 1-477); settings: protein: recombinant; tags: N-terminal GST; dsDNA, one strand shown
Chain of ETV1 (P50549 whole entry): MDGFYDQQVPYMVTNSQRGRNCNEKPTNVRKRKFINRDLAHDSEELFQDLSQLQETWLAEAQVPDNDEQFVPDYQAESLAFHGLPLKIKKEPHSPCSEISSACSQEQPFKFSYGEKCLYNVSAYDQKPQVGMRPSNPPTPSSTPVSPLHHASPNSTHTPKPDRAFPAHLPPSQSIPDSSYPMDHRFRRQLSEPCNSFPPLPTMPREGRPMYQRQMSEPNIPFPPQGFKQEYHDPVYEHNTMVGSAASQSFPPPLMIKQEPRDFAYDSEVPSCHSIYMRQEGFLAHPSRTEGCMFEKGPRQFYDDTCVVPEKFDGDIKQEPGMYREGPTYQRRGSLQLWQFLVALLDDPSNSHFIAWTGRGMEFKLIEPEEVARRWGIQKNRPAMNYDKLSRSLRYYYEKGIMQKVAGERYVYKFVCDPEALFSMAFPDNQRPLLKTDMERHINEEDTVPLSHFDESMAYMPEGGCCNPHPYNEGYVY
Summary of the method: as §1

ERF = biological target: T6, ERF (Homo sapiens, UniProt P50548 1-548); settings: protein: recombinant; tags: N-terminal GST; dsDNA, one strand shown
T6 sequence: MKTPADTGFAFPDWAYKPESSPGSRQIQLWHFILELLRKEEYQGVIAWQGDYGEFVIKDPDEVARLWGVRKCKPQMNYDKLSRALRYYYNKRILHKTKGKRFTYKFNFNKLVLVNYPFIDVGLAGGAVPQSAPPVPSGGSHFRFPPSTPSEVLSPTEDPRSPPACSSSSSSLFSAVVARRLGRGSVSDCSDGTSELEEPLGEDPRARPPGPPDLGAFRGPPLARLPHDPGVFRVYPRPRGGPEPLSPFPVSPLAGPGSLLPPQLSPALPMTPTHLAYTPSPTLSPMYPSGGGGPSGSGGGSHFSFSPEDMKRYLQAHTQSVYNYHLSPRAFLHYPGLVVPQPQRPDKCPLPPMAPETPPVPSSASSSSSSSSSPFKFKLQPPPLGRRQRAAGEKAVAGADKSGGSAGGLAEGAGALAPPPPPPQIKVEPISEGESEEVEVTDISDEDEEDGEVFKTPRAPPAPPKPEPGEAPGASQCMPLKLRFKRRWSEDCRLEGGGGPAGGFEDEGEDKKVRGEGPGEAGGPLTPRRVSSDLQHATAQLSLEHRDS
Summary of the method: as §1

ETV3L = biological target: T7, ETV3L (Homo sapiens, UniProt Q6ZN32 1-361); settings: protein: recombinant; tags: N-terminal GST; dsDNA, one strand shown
T7 sequence: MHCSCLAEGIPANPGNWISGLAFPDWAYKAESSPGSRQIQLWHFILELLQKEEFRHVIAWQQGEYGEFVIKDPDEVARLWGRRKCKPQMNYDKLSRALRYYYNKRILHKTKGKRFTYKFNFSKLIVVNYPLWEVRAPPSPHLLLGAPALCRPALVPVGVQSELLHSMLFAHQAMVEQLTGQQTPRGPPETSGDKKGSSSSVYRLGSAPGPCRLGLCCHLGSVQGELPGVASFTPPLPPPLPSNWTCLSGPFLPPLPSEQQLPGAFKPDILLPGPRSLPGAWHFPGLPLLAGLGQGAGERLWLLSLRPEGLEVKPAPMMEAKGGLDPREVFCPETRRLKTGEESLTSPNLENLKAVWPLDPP
Summary of the method: as §1

ETS2 = biological target: T8, ETS2 (Homo sapiens, UniProt P15036 1-469); settings: protein: recombinant; tags: N-terminal GST; dsDNA, one strand shown
T8 sequence: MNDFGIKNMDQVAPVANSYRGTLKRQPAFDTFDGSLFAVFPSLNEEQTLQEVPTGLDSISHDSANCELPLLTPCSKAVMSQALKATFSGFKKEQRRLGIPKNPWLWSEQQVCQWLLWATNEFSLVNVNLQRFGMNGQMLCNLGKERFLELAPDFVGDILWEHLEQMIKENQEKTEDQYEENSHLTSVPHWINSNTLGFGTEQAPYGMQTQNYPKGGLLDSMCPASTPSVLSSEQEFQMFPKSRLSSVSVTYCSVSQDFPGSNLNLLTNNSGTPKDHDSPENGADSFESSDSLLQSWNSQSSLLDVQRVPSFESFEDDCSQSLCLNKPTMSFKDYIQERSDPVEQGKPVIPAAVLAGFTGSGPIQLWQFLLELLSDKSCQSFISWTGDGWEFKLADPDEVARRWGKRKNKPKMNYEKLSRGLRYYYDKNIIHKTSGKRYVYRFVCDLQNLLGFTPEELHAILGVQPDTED
Summary of the method: as §1

SPDEF = biological target: T9, SPDEF (Homo sapiens, UniProt O95238 1-335); settings: protein: recombinant; tags: N-terminal GST; dsDNA, one strand shown
T9 sequence: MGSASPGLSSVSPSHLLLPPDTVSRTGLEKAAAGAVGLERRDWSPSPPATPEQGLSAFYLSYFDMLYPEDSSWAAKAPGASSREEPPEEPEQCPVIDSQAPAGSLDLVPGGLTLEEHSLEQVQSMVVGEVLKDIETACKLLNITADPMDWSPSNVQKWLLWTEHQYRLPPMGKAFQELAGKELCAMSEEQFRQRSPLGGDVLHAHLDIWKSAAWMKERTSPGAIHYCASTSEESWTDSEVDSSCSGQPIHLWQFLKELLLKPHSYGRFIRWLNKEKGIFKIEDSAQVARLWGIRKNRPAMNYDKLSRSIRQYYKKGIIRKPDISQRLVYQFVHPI
Summary of the method: as §1

ETV7 = biological target: T10, ETV7 (Homo sapiens, UniProt Q9Y603 1-341); settings: protein: recombinant; tags: N-terminal GST; dsDNA, one strand shown
T10 sequence: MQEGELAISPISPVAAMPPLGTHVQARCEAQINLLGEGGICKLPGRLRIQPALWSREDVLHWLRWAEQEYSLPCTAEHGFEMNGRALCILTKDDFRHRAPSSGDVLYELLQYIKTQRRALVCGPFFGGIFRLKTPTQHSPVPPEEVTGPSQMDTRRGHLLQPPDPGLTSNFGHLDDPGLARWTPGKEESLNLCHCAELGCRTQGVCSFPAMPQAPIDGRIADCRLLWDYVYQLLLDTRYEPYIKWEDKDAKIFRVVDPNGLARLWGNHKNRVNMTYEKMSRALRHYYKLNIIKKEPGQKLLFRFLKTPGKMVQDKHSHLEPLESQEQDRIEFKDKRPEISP
Summary of the method: as §1

ELF5 = biological target: T11, ELF5 (Homo sapiens, UniProt Q9UKW6-2 1-255); settings: protein: recombinant; tags: N-terminal GST; dsDNA, one strand shown
T11 sequence: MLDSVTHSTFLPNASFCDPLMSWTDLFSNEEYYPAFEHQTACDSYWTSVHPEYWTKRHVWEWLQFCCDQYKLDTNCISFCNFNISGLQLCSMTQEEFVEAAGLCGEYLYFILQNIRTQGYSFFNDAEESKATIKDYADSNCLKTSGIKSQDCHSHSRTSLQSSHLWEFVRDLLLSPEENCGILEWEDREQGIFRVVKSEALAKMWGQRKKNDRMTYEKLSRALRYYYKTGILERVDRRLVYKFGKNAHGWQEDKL
Summary of the method: as §1

ETV3 = biological target: T12, ETV3 (Homo sapiens, UniProt P41162-2 1-143); settings: protein: recombinant; tags: N-terminal GST; dsDNA, one strand shown
T12 sequence: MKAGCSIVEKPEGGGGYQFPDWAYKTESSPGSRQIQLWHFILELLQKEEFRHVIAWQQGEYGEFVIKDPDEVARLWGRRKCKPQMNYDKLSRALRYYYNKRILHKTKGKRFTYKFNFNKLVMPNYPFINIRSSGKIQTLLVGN
Summary of the method: as §1

ETV6 = ETV6 (Homo sapiens, UniProt P41212 1-452); settings: protein: recombinant; tags: N-terminal GST; dsDNA, one strand shown
Chain of ETV6 (P41212 whole entry): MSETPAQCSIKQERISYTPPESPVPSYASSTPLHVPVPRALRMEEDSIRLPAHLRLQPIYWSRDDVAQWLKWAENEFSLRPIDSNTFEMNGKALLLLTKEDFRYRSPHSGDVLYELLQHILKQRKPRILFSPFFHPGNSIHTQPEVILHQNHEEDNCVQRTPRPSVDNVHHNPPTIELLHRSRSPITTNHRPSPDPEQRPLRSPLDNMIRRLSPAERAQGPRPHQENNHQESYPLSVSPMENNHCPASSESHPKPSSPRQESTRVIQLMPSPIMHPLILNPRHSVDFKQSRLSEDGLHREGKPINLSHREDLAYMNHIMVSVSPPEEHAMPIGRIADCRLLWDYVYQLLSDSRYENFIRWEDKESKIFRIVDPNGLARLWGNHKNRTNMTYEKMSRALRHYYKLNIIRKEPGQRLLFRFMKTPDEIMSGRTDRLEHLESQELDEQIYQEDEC
Summary of the method: as §1

AACTAT
binding signal (FEV): 1.31 fold enrichment (6-mer frequency, TF over GST control)
binding signal (ETV5): 1.37 fold enrichment (6-mer frequency, TF over GST control)
binding signal (HSF1): 1.33 fold enrichment (6-mer frequency, TF over GST control)
binding signal (SPIC): 1.43 fold enrichment (6-mer frequency, TF over GST control)
binding signal (ELF4): 1.36 fold enrichment (6-mer frequency, TF over GST control)
binding signal (ELK4): 1.45 fold enrichment (6-mer frequency, TF over GST control)
binding signal (ETV2): 1.49 fold enrichment (6-mer frequency, TF over GST control)
binding signal (ELF3): 1.26 fold enrichment (6-mer frequency, TF over GST control)
binding signal (CRX): 1.26 fold enrichment (6-mer frequency, TF over GST control)
binding signal (ETV1): 1.43 fold enrichment (6-mer frequency, TF over GST control)
binding signal (ERF): 1.17 fold enrichment (6-mer frequency, TF over GST control)
binding signal (ETV3L): 1.28 fold enrichment (6-mer frequency, TF over GST control)
binding signal (ETS2): 1.45 fold enrichment (6-mer frequency, TF over GST control)
binding signal (SPDEF): 1.42 fold enrichment (6-mer frequency, TF over GST control)
binding signal (ETV7): 1.38 fold enrichment (6-mer frequency, TF over GST control)
binding signal (ELF5): 1.45 fold enrichment (6-mer frequency, TF over GST control)
binding signal (ETV3): 1.28 fold enrichment (6-mer frequency, TF over GST control)
binding signal (ETV6): 1.33 fold enrichment (6-mer frequency, TF over GST control)

Source: article PMC7862700, “An all-to-all approach to the identification of sequence-specific readers for epigenetic DNA modifications on cytosine”
